Five compounds from PubChem BioAssay AID651548 (Broad Institute, 2012) can be followed below.

In all, about 57,000 compounds went through this assay and about 200 (0.35%) were called active.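 Rule for the calls: active = mean inhibition of replicates at least 50% and every single replicate also reaching 50%; inconclusive = mean inhibition at least 50% but some replicate falls below 50%; inactive = mean inhibition under 50%.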 The full list was thinned out, with actives kept by preference.

In general, inhibition refers to the drop in the measured response relative to a control, in per cent.

The target in the test is Histone-lysine N-methyltransferase EZH2 (Homo sapiens) (UniProt Q15910). The test is described as follows: inhibition of PRC2 H3K27 methylation – biochemical, DELFIA time-resolved fluorescence, single point, primary screen (AID 651548).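 Note: dimethyl H3K27 on biotinylated H3 21-44 peptide detected by antibody; plate controls were median neutral control wells for no effect and median positive control wells for full effect.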 The following applies: DELFIA TRF, 1 h, at 12.5 µM, active compounds read high.
Histone-lysine N-methyltransferase EZH2 (Homo sapiens), sequence (Q15910 whole entry, looked up): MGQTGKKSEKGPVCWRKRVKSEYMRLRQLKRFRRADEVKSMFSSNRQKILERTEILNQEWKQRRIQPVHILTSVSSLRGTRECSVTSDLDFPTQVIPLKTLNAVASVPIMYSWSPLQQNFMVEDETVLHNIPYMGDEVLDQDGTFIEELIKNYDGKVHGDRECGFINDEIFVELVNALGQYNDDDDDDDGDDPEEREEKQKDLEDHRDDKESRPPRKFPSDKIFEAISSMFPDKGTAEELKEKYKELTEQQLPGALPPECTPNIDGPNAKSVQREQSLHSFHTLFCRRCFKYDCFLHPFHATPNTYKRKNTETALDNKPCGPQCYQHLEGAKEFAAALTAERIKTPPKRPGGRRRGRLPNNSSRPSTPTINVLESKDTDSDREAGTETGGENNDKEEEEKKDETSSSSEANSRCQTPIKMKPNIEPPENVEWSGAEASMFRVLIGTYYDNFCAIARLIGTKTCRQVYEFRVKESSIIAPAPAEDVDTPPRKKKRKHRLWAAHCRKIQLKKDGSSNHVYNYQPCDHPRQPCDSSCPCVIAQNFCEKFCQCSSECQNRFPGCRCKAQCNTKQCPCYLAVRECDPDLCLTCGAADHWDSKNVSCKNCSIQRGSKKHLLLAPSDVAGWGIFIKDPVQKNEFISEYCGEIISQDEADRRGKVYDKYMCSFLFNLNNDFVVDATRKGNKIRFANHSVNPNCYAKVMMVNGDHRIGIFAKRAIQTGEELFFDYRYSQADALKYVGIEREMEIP
For `C[C@@H]1O[C@@H](O[C@@H]2C=C3CC[C@@H]4C(C[C@@H](O)[C@]5(C)[C@@H](c6ccc(=O)oc6)CC[C@]45O)[C@@]3(C)CC2)[C@H](O)[C@H](O)[C@H]1O[C@@H]1O[C@H](CO)[C@@H](O)[C@H](O)[C@H]1O` (stereo not given in full), the inhibition is 75.9% (active).
Next, `c1ccc2c(c1)[I+]c1ccccc1-2`: -3.64% (inactive); `CCCCCCCCCCCCCC(=O)O[C@@H]1[C@@H](C)[C@@]2(O)[C@@H](C=C(CO)C[C@]3(O)C(=O)C(C)=C[C@@H]23)[C@@H]2C(C)(C)[C@]12OC(C)=O`: -10.7% (inactive).
Take `CC(C)(Cc1c[nH]c2ccc(Cl)cc12)NCCOc1ccccc1OCC1CC1`: the inhibition is 3.93% (inactive).
Take `c1ccc(CCCCN2CCC(c3ccccc3)CC2)cc1`: the inhibition was 11.8% (inactive).
